An excerpt weighted towards active compounds, which were near 2% of everything screened.
Jurkat NFkB inh: lowers PMA/ionomycin-induced NF-kB signal in Jurkat cells | PMA/ionomycin-induced NF-kB luciferase reporter, luminescence | inhibition, % at 4 µM | 330,000 compounds, 0.53% hits; in the data active = inhibition above about 50%
697 NFkB inh: inhibitors of the PMA/ionomycin-induced NF-kB reporter in 697 B cells; inhibition, % at 4 µM; AID 435022; 330,000 compounds, 0.33% hits; 697 B-cell NF-kB luciferase reporter, 16 h; in the data active = inhibition above about 35%
Shn3 3UTR inh: inhibitors of Schnurri-3 3'UTR reporter in osteoblasts | Clone20 osteoblast Shn3 3'UTR firefly luciferase, 24 h | AID 588674 | 360,000 compounds, 0.52% hits | inhibition, % at 12.5 µM;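 active = mean inhibition of at least 75% with every replicate also reaching 75%; inconclusive = mean inhibition at least 75% but some replicate below; inactive = mean inhibition below 75%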
Calb FLC: affects C. albicans growth with fluconazole. C. albicans CaCi-2 (fluconazole-resistant clinical isolate) + fluconazole, Alamar Blue growth, 48 h. growth inhibition, % (no concentration beside the values). 300,000 compounds, 0.57% hits. AID 1979;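 active = growth inhibition above about 58% in most replicates, limit read from the data, passing the limit was not always enough; inconclusive = exactly half the replicates above a set limit; inactive = most replicates below a set limit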;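 note: all wells also contain fluconazole at 8 µg/ml as a sub-toxic cotreatment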
Beta apoptosis: blocks beta cell apoptosis; INS-1E cytokine-induced death, ATP luminescence, 48 h; percent of positive-control rescue, neutral wells zero; protection from apoptosis, % (test concentration not listed); 300,000 compounds, 0.8% hits; AID 435005;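 active = Every replicate reaches about 75%, or at least half do and their mean reaches it too, limit read from the data; inconclusive = At least half of replicates reach the limit but their mean does not; inactive = Under half of replicates reach the limit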;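 note: higher means more ATP so stronger rescue from cytokine killing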
Of the large screens only hits and unclear results are named; the others gave an inactive call.

COc1ccc(CCN(C)C2CCCN(S(=O)(=O)c3ccccc3)C2)cc1OC (configuration not stated)	none (no result: Beta apoptosis)
CCN(CC)C(=O)c1cc([N+](=O)[O-])cc2c1-c1ccc([N+](=O)[O-])cc1C2=C(C#N)C#N	Beta apoptosis 89 (no result: Shn3 3UTR inh)
Nc1c(C(=O)Nc2ccc3c(c2)OCCO3)nnn1Cc1ccccc1Cl	Beta apoptosis 93
CC1CCN(c2ccc(NC(=O)c3ccc([N+](=O)[O-])o3)cc2)CC1	Shn3 3UTR inh 91, Beta apoptosis 85
Cc1csc2ncnc(NCCc3ccccn3)c12	Calb FLC 98, Beta apoptosis 79
CCN(c1ccccc1)S(=O)(=O)c1ccc(NC(=O)c2nc(S(C)(=O)=O)ncc2Cl)cc1	Shn3 3UTR inh 98, Beta apoptosis 98
On1onc2c3cc(-c4ccccc4)nc3ccc21	Beta apoptosis 101 (no result: Calb FLC)
Cc1cc(C)n(-c2ccc(C(=O)Nc3nc4ccccc4s3)cc2)n1	none
COc1ccc(N2C(=O)C(CC(N)=O)N(NC(=O)CCc3ccccc3)C2=O)cc1 (configuration not stated)	none
N/C(=N\OC(=O)c1ccc(Cl)cc1)c1ccc(Cl)cc1	none
CN(C(=O)COC(=O)c1ccc2c(c1)OCCO2)C1CCCCC1	none (no result: Calb FLC, Beta apoptosis)
CCOc1ccc(NC(=S)NCc2cccnc2)cc1	none
CS(=O)(=O)N1CCN(c2ccc(NC(=O)c3ccc([N+](=O)[O-])o3)cc2)CC1	Shn3 3UTR inh 97 (no result: Jurkat NFkB inh, 697 NFkB inh, Beta apoptosis)
O=C(NC(=S)NNC(=O)c1cnccn1)c1ccc(Cl)cc1	Calb FLC 94
Nc1nnc(CCS(=O)(=O)c2cc(Cl)ccc2Cl)s1	none
O=[N+]([O-])c1ccc(O)c(/C=N/NC(=S)Nc2ccc(Cl)cc2Cl)c1	Calb FLC 101, Beta apoptosis 121
COc1ccc(Br)cc1CSC(=N)N	none (no result: Beta apoptosis)
C=CCc1cccc(/C=N/NC(=O)C[n+]2ccccc2)c1O	none
COc1ccc(CSc2ccc(S(=O)(=O)N3CCCC3)cn2)cc1F	none (no result: Jurkat NFkB inh, 697 NFkB inh, Calb FLC, Beta apoptosis)
O=[N+]([O-])c1ccc(O)c(/C=N/Nc2ccccn2)c1	Beta apoptosis 105 (no result: Jurkat NFkB inh, 697 NFkB inh)
COc1ccc(-c2noc(CCC(=O)O)n2)cc1	none
NC(=S)c1cc2ccc(O)cc2oc1=O	none (no result: Jurkat NFkB inh, 697 NFkB inh, Beta apoptosis)
CCC(C)NC(=O)Nc1ccc(Br)cc1 (configuration not stated)	none
O=C(/C=C/c1ccccc1)NC(=S)Nc1ccc(N2CCOCC2)c(Cl)c1	Calb FLC 111
O=C(/C=C/c1ccc(F)cc1)N1CCN(c2ccccn2)CC1	Calb FLC 87
COc1ccc(NS(=O)(=O)c2ccc(N3CCOCC3)c(N)c2)cc1	Beta apoptosis 76.4 (no result: Calb FLC)
CC(=O)Nc1ccc2nc(NC(=O)CCc3ccccc3)sc2c1	none
O=C(COc1ccccc1F)N1N=C(c2cccs2)CC1c1ccco1 (configuration not stated)	none (no result: Calb FLC, Beta apoptosis)
O=C(OCn1ncc(Cl)c(Cl)c1=O)c1ccc(C(F)(F)F)cc1	Shn3 3UTR inh 95, Calb FLC 106 (no result: Beta apoptosis)
COc1ccc(N(C)C(=O)c2ccc3snnc3c2)cc1	Shn3 3UTR inh 87
O=[N+]([O-])c1cccc(NC(=S)N2CCN(c3ccccn3)CC2)c1	none
CCCC(=O)NC(c1cccs1)c1cc(Cl)c2cccnc2c1O (configuration not stated)	Calb FLC 86, Beta apoptosis 93
Cc1cccc2sc(NNC(=O)c3cc(-c4cccs4)nc4ccccc34)nc12	Calb FLC 84.9 (no result: Beta apoptosis)
COC(=O)N(C)C[C@@H]1OCc2cn(nn2)CCCC(=O)N([C@@H](C)CO)C[C@H]1C	none (no result: Jurkat NFkB inh, 697 NFkB inh, Calb FLC, Beta apoptosis)
CC1C(=O)Nc2ccccc2N1C(=O)c1ccc(F)cc1 (configuration not stated)	none
Cc1nc2ccccc2n1Cc1ccc(Br)cc1	Beta apoptosis 96
Cc1ccc(/C=C2\SC(=S)N(CCC(=O)NNC(=O)c3ccc(O)cc3)C2=O)cc1	none (no result: Calb FLC)
Cc1nn(CCCC(=O)Nc2cc(Oc3ccc(F)cc3)cc([N+](=O)[O-])c2)c(C)c1[N+](=O)[O-]	none
CCn1c(=S)sc2c(=O)n(CC(=O)Nc3ccc(OC)c(Cl)c3)c(C)nc21	none
O=C(Nc1ccc(OC(F)(F)F)cc1)Nc1cccc([N+](=O)[O-])c1	Beta apoptosis 101.9
O=C(CNc1cccc([N+](=O)[O-])c1)N/N=C/c1ccc([N+](=O)[O-])o1	Beta apoptosis 93
C/C(=N\N=C1\NC(=O)C(Cc2ccccc2)S1)c1ccccc1 (configuration not stated)	none
COc1ccccc1-c1cc(C(F)(F)F)nc(S(C)(=O)=O)n1	Shn3 3UTR inh 97
O=C(Cc1n[nH]c(=O)[nH]c1=O)N/N=C/c1c(O)ccc2ccccc12	none
CCCC(=O)NC(c1ccc(Cl)cc1Cl)c1ccc2cccnc2c1O (configuration not stated)	Shn3 3UTR inh 92, Beta apoptosis 94
O=C(Nc1cccc(OCC(=O)N2CCOCC2)c1)c1ccc(C(F)(F)F)cc1	none
O=C(NC(c1ccccc1)c1cc(Cl)c2cccnc2c1O)c1cccnc1 (configuration not stated)	Calb FLC 92, Beta apoptosis 81 (no result: Shn3 3UTR inh)
COc1ccc(N(C)C(=O)c2ccc3c(c2)nnn3C)cc1	none
Oc1ccc(/C=N/Nc2ncc(Br)cn2)c(O)c1	Beta apoptosis 87
CCCC(=O)NC(c1ccc2c(c1)OCO2)c1cc(Cl)c2cccnc2c1O (configuration not stated)	Shn3 3UTR inh 87, Beta apoptosis 85
CC(C)(C)C(=O)Nc1cc(S(=O)(=O)N2CCCCC2)ccc1N1CCCCC1	Shn3 3UTR inh 83.5
CC(C)NC(=O)c1ccc(CN2CCc3ccccc3C2)cc1	none
O=C(N/N=C/c1ccncc1)c1cc2ccccc2cc1O	Calb FLC 91
O=C(Nc1cccnc1)C1(F)C(F)(F)C(F)(F)C(F)(F)C(F)(F)C1(F)F	Beta apoptosis 109.5
CCN1CCN(c2ccc(S(=O)(=O)N3CCCCC3)cc2NC(=O)CC(NC(C)=O)c2ccccc2)CC1 (configuration not stated)	none
COc1ccc(C(=O)On2c(-c3ccc(Br)cc3)nc3ccccc3c2=O)cc1	Calb FLC 104.0
COc1cc(C(=O)N=c2sc3ccccc3n2C)cc(OC)c1OC	none
CN1CCN(C(c2ccc(F)cc2)c2ccc3cccnc3c2O)CC1 (configuration not stated)	none (no result: Jurkat NFkB inh, 697 NFkB inh, Calb FLC, Beta apoptosis)
COc1ccc(C(C)NCCC(c2ccc(OC(C)C)cc2)c2ccccc2OC)cc1 (configuration not stated)	Beta apoptosis 82
Cc1ccc(C(=O)OCn2ncc(Cl)c(Cl)c2=O)cc1	Shn3 3UTR inh 91, Calb FLC 114, Beta apoptosis 101
O=C(NNC(=O)C1C2CCC(C2)C1C(=O)O)c1ccc(Br)o1 (configuration not stated)	Calb FLC 100 (no result: Shn3 3UTR inh)
O=C(Nc1ccc([N+](=O)[O-])cc1)Nc1nc(-c2ccc(Cl)s2)cs1	Shn3 3UTR inh inconclusive, Beta apoptosis 128.6 (no result: Jurkat NFkB inh, 697 NFkB inh)

Bioassay records as filed in PubChem BioAssay.
